Results filed as inconclusive are left out. The source made the active and inactive calls. Calls come from the whole dose curve; as a rule, active = well fitted inhibition curve with a large enough effect in the signal ratio, with a control signal flat; inconclusive = small, poorly fitted or top-dose-only effect, or effect the other way; inactive = flat fitted curve, though single readings scatter; the % refers to the signal ratio.

This test is described as follows: Confirmation Concentration-Response Assay for Identification of Small Molecule Antagonists of Stat Signaling Pathway. The note with it: SIE-bla cells, IL-6 stimulated, beta-lactamase ratio, 5 h. The text has this: NIH Molecular Libraries Screening Centers Network [MLSCN] NIH Chemical Genomics Center [NCGC] MLSCN Grant: None NCGC Assay Overview: This assay is a retest of actives identified from the Stat signaling pathway assay (PubChem AID 446). The Stat assay is cell-based and measures Interleukin 6 (IL-6) mediated modulation of a beta-lactamase reporter gene controlled by a STAT inducible element (SIE-bla cells, Invitrogen). IL-6 is a cytokine that signals via the JAK/STAT pathway and is implicated in cancer and inflammation. SIE-bla cells are induced by IL-6 at 40 pM EC50 and inhibited by the pan JAK inhibitor, 2-(1,1-Dimethylethyl)-9-fluoro-3,6-dihydro-7H-benz[h]-imidaz[4,5-f]isoquinolin-7-one, at approximately 10 nM IC50. Plated cells were incubated overnight and on the following day, stimulated with 40 pM IL-6 for 5 hrs. The assay was stimulated with an EC50 of IL-6 to retest inhibitors of STAT signaling.
NCGC Assay Protocol Summary: Cells were trypsinized, washed in assay medium (AM, OPTI MEM with 0.5% fetal bovine serum, 0.1 mM nonessential amino acids, 1 mM sodium pyruvate, 10mM HEPES pH 7.3, 100U/ml penicillin, and 100 ug/ml streptomycin) and suspended at […] in AM. Approximately 2500 cells in 5 uL/well was dispensed into 1536-well plates and the cells were incubated overnight at 37 C. 23 nL of compound were delivered by a pin tool and 1 uL of IL-6 (40 pM final concentration in AM) was added. After plates were incubated at 37 C for 5 hrs, 1uL of detector mix (LiveBLAzerTM, Invitrogen) was added, the plates incubated at room temperature for 2.5 hrs, and fluorescence intensity at 460 and 530 nm emissions was measured at 405 nm excitation by an Envision (Perkin Elmer).
As to `COc1ccc(C[C@@H]2C(=O)N[C@H](C)C(=O)N(C)[C@@H]3C(=O)N(C)[C@@H](Cc4ccc(O)c(c4)Oc4ccc(cc4)[C@H]3O)C(=O)N[C@@H](C)C(=O)N[C@H](C)C(=O)N2C)cc1`, the Potency was 0.398 µM (active).

For the compound `CC(C)C[C@H]1C(=O)N2CCC[C@H]2[C@]2(O)O[C@](NC(=O)[C@@H]3C=C4c5cccc6[nH]c(Br)c(c56)CC4N(C)C3)(C(C)C)C(=O)N12` (stereo partly specified), the Potency is 12.6 µM (active).

Regarding `CCn1cnc2c(Nc3cccc(Cl)c3)nc(N[C@@H]3CCCC[C@H]3N)nc21`, the Potency is 3.98 µM (active).

On to `C[C@]1(C(=O)O)[C@@H]2CC[C@@H](O2)[C@@]1(C)C(=O)O`, for which the Potency is 10 µM (active).

For the compound `CC(C)[C@H](CO)Nc1nc(Nc2cccc(Cl)c2)c2ncn(C(C)C)c2n1`, the Potency is 5.01 µM (active).

In the case of `CC[C@@H]1CN2CCc3cc(OC)c(OC)cc3[C@H]2C[C@@H]1C[C@@H]1NCCc2cc(OC)c(OC)cc21`, the Potency is 0.398 µM (active).

Source of the values: PubChem BioAssay AID922 (National Center for Advancing Translational Sciences (NCATS), 2007).
